Measured values from PubChem BioAssay (NCI).
Several values for one entry are separate records, joined by “and”; a condition that tells them apart may be missing. Equal values may be shown once. The panel holds about 79,000 compounds, 15% with a hit somewhere; the sample as a whole holds those more often. Some structures have more than one record in an assay (separate samples or runs), and their calls can disagree. Activity calls are given as the source filed them. Cut-off read from the data, not from the text of the source: active = growth inhibition above about 70%; inactive = the rest.

Experiments:
[1] = NCI Yeast Anticancer Drug Screen. Data for the rad50 strain (AID 155);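 note: 0% = growth of vehicle-only cultures of the same strain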; details: S. cerevisiae rad50 strain growth inhibition, stronger effect = higher value
Procedure, shortened: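 Relative growth inhibition (compound vs vehicle) was measured in yeast with a defined repair-gene alteration.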

[2] = NCI Yeast Anticancer Drug Screen. Data for the mec2-1 strain (AID 157); details: S. cerevisiae mec2-1 strain, stronger effect = higher value
Procedure, shortened: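 Vehicle-treated cultures served as reference for growth inhibition of compound-exposed mec2-1 yeast.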

[3] = NCI Yeast Anticancer Drug Screen. Data for the sgs1 mgt1 strain (AID 161);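 note: 0% = growth of cultures given vehicle only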; details: S. cerevisiae sgs1 mgt1 strain, stronger effect = higher value
Procedure, shortened: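 Genetically altered yeast, compound exposure, growth inhibition relative to vehicle.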

[4] = NCI Yeast Anticancer Drug Screen. Data for the bub3 strain (AID 167); details: S. cerevisiae bub3 mutant strain, stronger effect = higher value
Procedure, shortened: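 Screening used yeast with an engineered genetic alteration affecting cell cycle control. Compound-exposed cultures were compared with vehicle cultures, and reduced growth was taken as inhibition.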

[5] = NCI Yeast Anticancer Drug Screen. Data for the mlh1 rad18 strain (AID 175); details: S. cerevisiae mlh1 rad18 strain growth inhibition, stronger effect = higher value
Procedure, shortened: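 Vehicle-treated cultures served as the reference for growth inhibition in a yeast strain carrying DNA damage repair alterations exposed to each compound.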

[6] = NCI Yeast Anticancer Drug Screen. Data for the cln2 rad14 strain (AID 165);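 note: 0% = growth equal to vehicle treated cultures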; details: S. cerevisiae cln2 rad14 strain, stronger effect = higher value
Procedure, shortened: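 Each compound was tested on cln2 rad14 yeast. Inhibition of growth was calculated against vehicle-exposed controls.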

[7] = at 5.0 µM (retest, dose inferred, filed as 0.5)
[8] = at 50.0 µM (retest, dose inferred, filed as 5.0)

Structure (SMILES)	growth inhibition [1, 7]	growth inhibition [1, 8]	growth inhibition ([1]; at 50.0 µM)	growth inhibition [2, 7]	growth inhibition [2, 8]	growth inhibition ([2]; at 50.0 µM)	growth inhibition [3, 7]	growth inhibition [3, 8]	growth inhibition ([3]; at 50.0 µM)	growth inhibition [4, 7]	growth inhibition [4, 8]	growth inhibition ([4]; at 50.0 µM)	growth inhibition [5, 7]	growth inhibition [5, 8]	growth inhibition ([5]; at 50.0 µM)	growth inhibition [6, 7]	growth inhibition [6, 8]	growth inhibition ([6]; at 50.0 µM)
c1cc2c3c(c1)ccc1cccc(c13)COC2	-21% (inactive) and -2% (inactive)	10% (inactive) and 85% (active)	86.3% (active) and 98% (active)	-6% (inactive) and 9% (inactive)	-8% (inactive) and 75% (active)	51.1% (inactive) and 96.7% (active)	-4% (inactive) and -10% (inactive)	20% (inactive) and 58% (inactive)	47.5% (inactive) and 95.8% (active)	-13% (inactive) and -12% (inactive)	10% (inactive) and 65% (inactive)	88.2% (active) and 94.9% (active)	-19% (inactive) and -11% (inactive)	9% (inactive) and 89% (active)	56.5% (inactive) and 98.2% (active)	–	–	–
C=C1C(=O)N2c3ccccc3C(C)(C)C2(S)C(=O)N1C (centres undefined)	9% (inactive)	87% (active)	88.8% (active)	3% (inactive)	86% (active)	95.6% (active)	3% (inactive)	67% (inactive)	96.5% (active)	-5% (inactive)	78% (active)	93.6% (active)	5% (inactive)	83% (active)	96.7% (active)	–	–	–
CCN(CC)Cc1cc2c(cc1O)CC[C@@H]1[C@@H]2CC[C@]2(C)C(=O)CC[C@@H]12	39% (inactive)	80% (active)	83.6% (active) and 25.6% (inactive)	-5% (inactive)	60% (inactive)	55.8% (inactive) and 15.2% (inactive)	16% (inactive)	47% (inactive)	78.5% (active) and 22.2% (inactive)	15% (inactive)	67% (inactive)	54% (inactive) and 56% (inactive)	38% (inactive)	81% (active)	71.3% (active) and 20.9% (inactive)	–	–	–
COc1cc2c3c(c1)SCCC(=O)N3CCN2	17% (inactive)	17% (inactive)	71.7% (active)	4% (inactive)	4% (inactive)	81.2% (active)	15% (inactive)	15% (inactive)	-22.6% (inactive)	0% (inactive)	0% (inactive)	73.3% (active)	14% (inactive)	14% (inactive)	45.7% (inactive)	–	–	–
O=C(OC(=Nc1ccccc1)N(c1ccccc1)c1ccccc1)c1ccccc1	5% (inactive)	27% (inactive)	13% (inactive) and 20.9% (inactive)	5% (inactive)	8% (inactive)	3.75% (inactive) and 12.8% (inactive)	-7% (inactive)	40% (inactive)	12.7% (inactive) and -15.7% (inactive)	17% (inactive)	34% (inactive)	5.4% (inactive) and -0.45% (inactive)	9% (inactive)	20% (inactive)	1.95% (inactive) and 12.6% (inactive)	–	–	–
O=C(CCN1CCN2c3ccccc3CCC2C1)c1ccc(F)cc1 (centres undefined)	51% (inactive) and 17% (inactive)	86% (active) and 98% (active)	95.7% (active) and 83.2% (active)	63% (inactive) and 22% (inactive)	88% (active) and 97% (active)	91.5% (active) and 43.5% (inactive)	74% (active) and -2% (inactive)	96% (active) and 100% (active)	97.2% (active) and 89.7% (active)	60% (inactive) and 78% (active)	84% (active) and 99% (active)	97.8% (active) and 95.2% (active)	82% (active) and 40% (inactive)	96% (active) and 99% (active)	98.5% (active) and 45% (inactive)	–	–	–
O=C1C(=Cc2c[nH]c3ccccc23)C(=O)c2ccccc21	11% (inactive)	93% (active)	-9.1% (inactive) and 69.2% (inactive)	-24% (inactive)	96% (active)	-6.4% (inactive) and 69.5% (inactive)	-1% (inactive)	91% (active)	0.1% (inactive) and 71.1% (active)	3% (inactive)	95% (active)	-15.7% (inactive) and 62.8% (inactive)	-1% (inactive)	96% (active)	-1.65% (inactive) and 78.5% (active)	–	–	–
O=c1c(Cl)c(Cl)cnn1CCCl	40% (inactive)	92% (active)	74.9% (active)	–	–	–	-1% (inactive)	47% (inactive)	-15.6% (inactive)	-6% (inactive)	69% (inactive)	-10.5% (inactive)	15% (inactive)	71% (active)	–	6% (inactive)	32% (inactive)	7.15% (inactive)
CC1=C(C(=O)Nc2c(C)cccc2C)C(c2ccc3c(c2)OCO3)C(C(=O)Nc2c(C)cccc2C)=C(C)N1	25% (inactive)	25% (inactive)	81.9% (active)	19% (inactive)	19% (inactive)	86.9% (active)	4% (inactive)	4% (inactive)	85.7% (active)	6% (inactive)	6% (inactive)	87.5% (active)	7% (inactive)	7% (inactive)	82.7% (active)	–	–	–
O=C1/C(=C/c2ccc(Cl)cc2)CNC/C1=C\c1ccc(Cl)cc1	83% (active) and 48% (inactive)	79% (active) and 71% (active)	76.7% (active) and 86.2% (active)	–	–	–	88% (active) and 58% (inactive)	88% (active) and 91% (active)	87.2% (active) and 86.7% (active)	90% (active) and 46% (inactive)	85% (active) and 95% (active)	79.9% (active) and 85.3% (active)	91% (active) and 66% (inactive)	75% (active) and 88% (active)	81.2% (active) and 79.2% (active)	69% (inactive) and 44% (inactive)	85% (active) and 73% (active)	83.8% (active) and 83.5% (active)
Oc1c(Cl)cc(Cl)cc1Cc1cc(Cl)cc(Cl)c1O	93% (active) and 80% (active)	98% (active)	98.2% (active) and 99% (active)	86% (active) and 85% (active)	99% (active)	98.8% (active) and 99.2% (active)	–	–	–	88% (active) and 74% (active)	98% (active)	98.4% (active) and 99.3% (active)	94% (active) and 89% (active)	98% (active)	98.5% (active) and 99.2% (active)	97% (active) and 84% (active)	99% (active) and 98% (active)	99% (active)
NCC(=O)OCN1C(=O)C2C3C=CC(C2C1=O)C1C2C(=O)N(COC(=O)CN)C(=O)C2C31 (centres undefined)	28% (inactive)	63% (inactive)	-5.35% (inactive) and 24% (inactive)	–	–	–	25% (inactive)	45% (inactive)	4.85% (inactive) and -30.4% (inactive)	24% (inactive)	68% (inactive)	-15.2% (inactive) and -46.8% (inactive)	26% (inactive)	71% (active)	-18.6% (inactive) and -43.7% (inactive)	21% (inactive)	55% (inactive)	23.5% (inactive) and -6.55% (inactive)
Nc1ccc2c(n1)NCC/C2=N\Nc1ccccc1	1% (inactive)	72% (active)	90.5% (active)	-2% (inactive)	60% (inactive)	78.3% (active)	–	–	–	-5% (inactive)	91% (active)	87.8% (active)	0% (inactive)	92% (active)	98% (active)	-2% (inactive)	23% (inactive)	60.9% (inactive)
Nc1ccc(N=Nc2ccccc2)c(N)n1	-166% (inactive)	-14% (inactive)	38.1% (inactive) and 16.4% (inactive)	-54% (inactive)	-20% (inactive)	30.4% (inactive) and 10.7% (inactive)	-73% (inactive)	4% (inactive)	28.6% (inactive) and 5.05% (inactive)	–	–	–	-130% (inactive)	-25% (inactive)	57.1% (inactive) and 7.85% (inactive)	-72% (inactive)	10% (inactive)	9.05% (inactive) and 19.2% (inactive)
Cc1nc2c(ccc3[nH]c4ccccc4c32)s1	7% (inactive)	99% (active)	90.8% (active)	9% (inactive)	99% (active)	92.5% (active)	16% (inactive)	99% (active)	91% (active)	–	–	–	10% (inactive)	99% (active)	89.9% (active)	-16% (inactive)	99% (active)	91% (active)
O=Cc1cc(Br)ccc1O	21% (inactive) and 9% (inactive)	97% (active) and 85% (active)	88.7% (active) and 95.2% (active)	7% (inactive) and 4% (inactive)	73% (active) and 77% (active)	92.5% (active) and 98% (active)	10% (inactive) and 4% (inactive)	73% (active) and 68% (inactive)	95.9% (active) and 96.3% (active)	–	–	–	17% (inactive) and 11% (inactive)	94% (active) and 93% (active)	97% (active) and 99% (active)	8% (inactive) and -3% (inactive)	61% (inactive) and 30% (inactive)	48.2% (inactive) and 69% (inactive)
O=[N+]([O-])C(/C=C(\Cl)[N+](=O)[O-])=C(Nc1ccccc1)Nc1ccccc1	-23% (inactive)	98% (active)	86.8% (active)	–	–	–	-16% (inactive)	98% (active)	86.8% (active)	-33% (inactive)	99% (active)	85.8% (active)	27% (inactive)	99% (active)	80.3% (active)	1% (inactive)	98% (active)	82.8% (active)
